Assay outcomes (PubChem BioAssay)
Hits are enriched below; roughly 9% of the tested compounds scored in any of these assays.
IMPase Li cell = membrane-permeable IMPase blocker, potentiated with lithium. CHO-M1 cells, IP1 TR-FRET (IP-One), carbachol + lithium. Potency, µM (titrated, usually from 59.4 µM), usual class: inhibitors. 0.35% of 210,000 active. AID 1457; active means well fitted curve in the direction sought with a large enough effect; inconclusive means small, poorly fitted or top-dose-only effect, or another doubt; inactive means no such curve, though single readings can be large; an effect the other way counts as inactive or inconclusive;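 further: IP1 builds up when IMPase is blocked and the TR-FRET signal falls; nearly all actives have a fitted effect of over 50% in size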
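IP1 accumulation measured by competitive TR-FRET in lysed CHO-M1 cells after 30 min compound exposure at 37C, with a small lithium addition to potentiate weak responses. Hill-equation AC50 from ratio and donor-channel data.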
Lamin A splicing = modulators of lamin A splicing; HeLa LMNA splicing GFP/RFP minigene ratio, 48 h; Potency, µM (top dose mostly 46.1 µM), actives largely listed as inhibitors; 0.01% of 200,000 active; AID 1487; active means well fitted inhibition curve with a large enough effect in the signal ratio, with a control signal flat, not every such curve was filed as active; inconclusive means small, poorly fitted or top-dose-only effect, or effect the other way, or a change in a side signal; the % refers to the signal ratio
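S3 HeLa cells stably expressing lamin A-EGFP splicing minigene plus DsRed2, 600 cells/well, 48 h compound exposure at 37C. Laser-scanning cytometry; analysed as GFP (500-530 nm)/RFP (575-640 nm) total intensity ratio; 0.5% DMSO vehicle.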
ALDH1A1 block = inhibitors of human aldehyde dehydrogenase 1A1 | AID 1030 | Potency, µM (top dose mostly 75.3 µM), usual class: inhibitors | 7.3% of 220,000 active | P00352 | Purified ALDH1A1, NADH fluorescence, propionaldehyde substrate
Target sequence (P00352 whole entry, looked up): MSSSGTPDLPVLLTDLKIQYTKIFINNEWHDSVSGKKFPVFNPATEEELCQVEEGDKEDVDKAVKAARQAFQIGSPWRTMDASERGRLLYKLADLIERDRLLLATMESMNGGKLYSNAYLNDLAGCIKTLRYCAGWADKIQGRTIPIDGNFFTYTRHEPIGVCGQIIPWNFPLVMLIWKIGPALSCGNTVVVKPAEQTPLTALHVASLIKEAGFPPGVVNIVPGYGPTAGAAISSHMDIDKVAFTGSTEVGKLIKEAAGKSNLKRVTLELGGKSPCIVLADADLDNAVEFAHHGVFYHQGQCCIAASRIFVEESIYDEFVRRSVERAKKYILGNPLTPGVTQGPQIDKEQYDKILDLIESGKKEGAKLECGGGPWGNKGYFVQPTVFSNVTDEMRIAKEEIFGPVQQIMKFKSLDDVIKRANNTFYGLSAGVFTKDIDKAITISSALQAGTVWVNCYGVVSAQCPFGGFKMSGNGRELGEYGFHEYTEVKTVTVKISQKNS
KinaseGlo FLuc = Kinase-Glo luciferase inhibition (counter-screen). Q27757. Kinase-Glo luciferase, ATP luminescence, 8 min. Potency, µM (highest dose often 38.3 µM), most hits filed as inhibitors. 0.28% of 200,000 active. AID 1379; active means well fitted curve in the direction sought with a large enough effect; inconclusive means small, poorly fitted or top-dose-only effect, or another doubt; inactive means no such curve, though single readings can be large; an effect the other way counts as inactive or inconclusive; further: nearly all actives have a fitted effect of over 60% in size
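Substrate mix (final 50 mM imidazole pH 7.2, 50 mM KCl, 7 mM MgCl2, 10 uM ATP, 0.01% Tween 20, 0.05% BSA) plus pin-tool compound, then Kinase-Glo detection mix; 8 min ambient, luminescence read.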
HPGD block = inhibitors of human 15-hydroxyprostaglandin dehydrogenase (HPGD); P15428; purified HPGD, NADH fluorescence kinetic, PGE2 substrate; Potency, µM, actives largely listed as inhibitors; 4.3% of 150,000 active; AID 894
Target sequence (P15428 whole entry, looked up): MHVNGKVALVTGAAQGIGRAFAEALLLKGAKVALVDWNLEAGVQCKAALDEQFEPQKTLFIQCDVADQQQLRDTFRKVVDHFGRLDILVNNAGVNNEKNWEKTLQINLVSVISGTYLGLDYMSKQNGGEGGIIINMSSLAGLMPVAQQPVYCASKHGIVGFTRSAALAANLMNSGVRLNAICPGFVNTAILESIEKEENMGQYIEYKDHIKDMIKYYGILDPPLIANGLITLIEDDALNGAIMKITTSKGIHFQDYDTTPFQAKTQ
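20 nM HPGD preincubated 15 min at room temperature with compound in 50 mM Tris-HCl pH 8, 0.01% Tween 20. Started with 1 mM NAD+ and 30 uM prostaglandin E2; NADH fluorescence (360/450 nm) read 5 times over 30-s intervals, last minus first.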
Each line names hits and unclear results; the compound was inactive in the other large screens. Unless noted, the call rests on the fitted dose curve; in most records, active means well fitted inhibition curve with a large enough effect (not every such curve was filed as active); inconclusive means small, poorly fitted or top-dose-only effect, or another doubt; inactive means no such curve, though single readings can be large or run the other way.

COc1cc(/C=N/N2C(=O)CSC2=S)cc(Br)c1O	ALDH1A1 block inconclusive (no result: HPGD block)
O=c1[nH]c2cc3c(cc2cc1C(c1nnnn1Cc1ccccc1)N1CCCc2ccccc21)OCO3 (stereo not given)	none
COc1ccc(OC)c(NC(=O)CSc2nnc(C)n2Cc2ccccc2)c1	ALDH1A1 block 17.8µM
Fc1ccc(-n2[nH]nnc2=S)cc1N1CCCC1	ALDH1A1 block 14µM, HPGD block 18µM
CC(=O)Nc1ccc2c(c1)nc1n2CCSC1	none
Cc1ccc(C(=O)Nc2nnc(COc3ccccc3)s2)cc1	ALDH1A1 block inconclusive (no result: HPGD block)
N#C/C(=C\c1c(N2CCC(C(N)=O)CC2)nc2ccccn2c1=O)S(=O)(=O)c1ccccc1	ALDH1A1 block inconclusive
Cn1c(O)c(N=N/C(=N/c2ccccn2)c2ccccn2)c2cc(Br)ccc21	ALDH1A1 block 14µM, HPGD block 22µM (no result: IMPase Li cell, Lamin A splicing)
Clc1ccccc1Cn1nnc2c(Nc3ccccc3)ncnc21	Lamin A splicing inconclusive, ALDH1A1 block 25µM
CC(=O)N1CCC2(CC1)C(C#N)=C(N)Oc1n[nH]c(CSc3ccc(C)cc3)c12	ALDH1A1 block 10µM
COc1cc(C(=S)N2CCCC2)cc(Cl)c1OCC(=O)Nc1ccc(C)cc1C	Lamin A splicing inconclusive, ALDH1A1 block 2.51µM, HPGD block 7.94µM
CCn1c(C)c(C(C)=O)c(N2CCN(c3ccccc3)CC2)nc1=S	ALDH1A1 block 11µM
CCN(CC)c1ccc(C(=O)Nc2ccccc2)cc1[N+](=O)[O-]	ALDH1A1 block inconclusive (no result: Lamin A splicing, HPGD block)
Cc1cccc(-c2nc(CSc3nc4c(c(=O)[nH]3)CCC4)c(C)o2)c1	Lamin A splicing inconclusive, HPGD block 2.8µM
CC(=O)Nc1scc(-c2ccccc2)[n+]1-c1ccc(C)cc1	none (no result: HPGD block)
COc1ccc(C(=O)CSc2nc3ccccc3n2CC(=O)NC(C)(C)C)cc1	ALDH1A1 block 2.2µM
COc1ccc(N=N/C(=C\O)C(=O)c2ccco2)cc1	ALDH1A1 block 7.9µM (no result: HPGD block)
O=c1[nH]c(-c2ccc(O)cc2)nc2scc(-c3cccs3)c12	ALDH1A1 block inconclusive (no result: IMPase Li cell, KinaseGlo FLuc, HPGD block)
NC(=S)N/N=C/c1ccc(-c2cccc([N+](=O)[O-])c2)o1	Lamin A splicing inconclusive, ALDH1A1 block inconclusive, HPGD block 16µM
Cc1cccc(CN2CCc3c(OCC(=O)NCc4ccco4)cccc3C2=O)c1	ALDH1A1 block 22.4µM
COc1ccc(C2CC(=O)N(CC(=O)NCC3CCCO3)c3ccccc3S2)cc1 (stereo not given)	none (no result: Lamin A splicing, HPGD block)
C[C@@H](C(=O)NCc1nc2ccccc2[nH]1)[C@@H]1C[C@@]1(C)[C@@H](NC(=O)OCc1ccccc1)c1ccccc1	ALDH1A1 block inconclusive (no result: Lamin A splicing)
C1CCN(CC[C@@H]2CCCCN2)CC1	none (no result: Lamin A splicing)
CC(=O)Nc1ccc(NC(=O)COC(=O)c2c(C)nn(-c3ccccc3)c2C)cc1	Lamin A splicing inconclusive, ALDH1A1 block 22µM
Cc1ccc(NC(=O)c2cc(NC(=O)C3CC=CCC3C(=O)O)ccc2N2CCOCC2)cc1Cl (stereo not given)	ALDH1A1 block 1.8µM
Cc1ccc(OCC(=O)Nc2nnc(SCc3cc(=O)n4cc(C)ccc4n3)s2)cc1	none (no result: IMPase Li cell, ALDH1A1 block, KinaseGlo FLuc, HPGD block)
O=C(O)CN1C(=O)/C(=C/C=C/c2ccccc2)SC1=S	Lamin A splicing inconclusive, ALDH1A1 block inconclusive (no result: HPGD block)
C(=N/n1c2ccccc2c2ccccc21)/c1ccco1	ALDH1A1 block 10µM
COC(=O)CN1C(=O)C(O)(CC(=O)c2ccc(Cl)cc2)c2ccccc21 (stereo not given)	ALDH1A1 block 0.22µM
CCNc1ncc2nc(-c3cc(F)cc(F)c3)c(=O)n(C3CC3)c2n1	Lamin A splicing inconclusive, ALDH1A1 block inconclusive (no result: KinaseGlo FLuc, HPGD block)
CCOC(=O)C1(CC2CC2)CCN(C(=O)c2cccnc2C)CC1	none (no result: Lamin A splicing, HPGD block)
Cc1ccc(NS(=O)(=O)c2cccc(C(=O)O)c2)cc1S(=O)(=O)N1CCOCC1	ALDH1A1 block inconclusive
Clc1nnc(NN=C2CCCC2)c2ccccc12	Lamin A splicing inconclusive, ALDH1A1 block 2.82µM
CCOc1ccccc1N1CCN(c2nc(N)c(C#N)c(CC#N)c2C#N)CC1	ALDH1A1 block 20µM
Oc1ccccc1/C=N/n1cnn(Cc2ccccc2Cl)c1=S	ALDH1A1 block inconclusive, HPGD block inconclusive
CCCOC(=O)c1ccc(NS(=O)(=O)c2cccs2)cc1	Lamin A splicing inconclusive, ALDH1A1 block inconclusive, HPGD block 18µM
COc1ccc(OC)c(NC(=O)CSc2nnc(CNC(=O)c3ccco3)o2)c1	ALDH1A1 block 10µM
Oc1c(C(c2ccc(Cl)cc2)N2CCCC2)cc(Cl)c2cccnc12 (stereo not given)	Lamin A splicing inconclusive, ALDH1A1 block 14µM (no result: HPGD block)
COc1ccc(NC(=O)/C(=C\c2ccc(OS(=O)(=O)c3ccc(C)cc3)cc2)NC(=O)c2ccccc2)cc1	ALDH1A1 block 1µM
CC(=O)Nc1ccc(-n2nnnc2SCC(=O)NCc2cccs2)cc1	none (no result: HPGD block)
O=C(CSc1ncnc2ccccc12)c1ccco1	ALDH1A1 block 11µM (no result: Lamin A splicing, HPGD block)
O=C(Nc1ccccc1C(=O)N1CCCCC1)NC1CCCCC1	none (no result: Lamin A splicing, HPGD block)
CCc1cccc(NC(=O)c2c(C)oc3ncnc(N4CCCCC4)c23)c1	none (no result: IMPase Li cell, ALDH1A1 block, KinaseGlo FLuc, HPGD block)
O=C(O)C1CC(C2CCCCN2)CN2CCCCC12 (stereo not given)	none
O=C(CSc1nnc([C@@H]2CCCN2)o1)c1ccc(Cl)cc1	ALDH1A1 block 22.4µM
O=C(O)CN1C(=O)SC(Nc2ccccc2)C1=O (stereo not given)	none
COCCCNC(=S)N1CCN(c2ccc([N+](=O)[O-])cc2)CC1	Lamin A splicing inconclusive, ALDH1A1 block 28µM
Cc1ccc(-c2nc(NC(=O)CSc3cc(C)c4ccccc4n3)ns2)cc1	HPGD block 13µM
CCn1c(SCC(=O)Nc2ccccc2C(=O)OC)nnc1-c1ccc(N)cc1	none
CCOC(=O)CSc1nc(C2CC2)cc(-c2ccc(Cl)cc2)c1C#N	ALDH1A1 block 32µM, HPGD block inconclusive
CC(C)(C)NC(=O)C(c1ccncc1)N(C(=O)c1csnn1)C1CC1 (stereo not given)	ALDH1A1 block 10µM
O=C(CCc1nnc(CCCc2ccccc2)o1)NCCN1CCOC1=O	Lamin A splicing inconclusive (no result: HPGD block)
COc1ccc(N(C(=O)C(C)C)S(=O)(=O)c2ccc(Cl)cc2)cc1	ALDH1A1 block inconclusive
COc1ccc(N(CC(=O)Nc2ccccc2F)S(=O)(=O)c2ccc(C)c([N+](=O)[O-])c2)cc1	ALDH1A1 block 11µM (no result: Lamin A splicing, HPGD block)
CC(Oc1ccc2ccc(=O)oc2c1)C(=O)c1ccccc1 (stereo not given)	none
COc1cc(/C=C2/C(=N)N3OC(C)=CC3=NC2=O)ccc1OC(=O)c1ccco1	IMPase Li cell inconclusive, ALDH1A1 block 5.6µM (no result: HPGD block)
Cc1ccc2nc(COc3ccccc3NC(=O)COc3ccc(F)cc3)cc(=O)n2c1	none (no result: IMPase Li cell, ALDH1A1 block, KinaseGlo FLuc, HPGD block)
O=C(COc1ccc(Cl)cc1Cl)NCc1ccncc1	Lamin A splicing inconclusive, ALDH1A1 block inconclusive, HPGD block 25µM
